The source of these data is PubChem BioAssay (NCI).

Holding throughout (assay): NCI-60 one-dose screen, 48 h (100 = growth as untreated, 0 = no growth, -100 = all killed)
Common to all, as to settings: 10 µM unless noted

The subject of test [1] is DU-145 prostate.
Test [2] concerns K-562 leukemia.
Test [3] deals with MALME-3M melanoma.
The subject of test [4] is MDA-MB-231 breast.
Test [5] deals with RXF 393 renal.
In test [6] the test system is SF-268 CNS.
Test [7] concerns SF-295 CNS.
In test [8] the test system is SF-539 CNS.
Test [9] relates to UACC-257 melanoma.
The test system of test [10] is M14 melanoma.
Test [11] has as its system HCT-15 colon.
Test [12] relates to HT29 colon.
For test [13], the system named is SNB-75 CNS.
In test [14] the test system is U251 CNS.
In test [15] the test system is SK-MEL-5 melanoma.
For test [16], the system named is UACC-62 melanoma.
Test [17] relates to LOX IMVI melanoma.
Test [18] concerns SK-MEL-28 melanoma.
Test [19] concerns PC-3 prostate.

The panel holds about 83,000 compounds, 20% with a hit somewhere; the sample as a whole holds those more often.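 Treatment: one concentration, 48 hours, 96-well format. Scoring: percent growth, with anything below 10 considered active.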 A number with no mark means an inactive call. Activity calls are given as the source filed them.

For the compound `Nc1c(C(=O)Nc2ccncc2)sc2nc3c(cc12)C(O)CCC3` (centres undefined), the growth was 96.8% in [1]; 88.7% in [2]; 118% in test [3]; 96.8% in test [4]; 107% in [5]; 95.1% in test [6]. The growth in test [7] was 106%; in test [8] it was 96.2%; in test [9], 96.3%; in test [10], 114%; in test [11], 86.3%; in test [12], 85.4%. Further, the growth in [13] is 105%; in test [14], 91.6%; in [15] it was 92.4%; in test [16] it was 80%; in test [17], 105%; in test [18], 85.5%.
With `O=c1[nH]c(Cc2nc3ccccc3s2)nc2cc(Br)ccc12`, the growth in test [1] is 70.5%; in [2] it was 23.2%; in test [3], 90.7%; in [4], 65.6%; in [5] it was 104%; in [6], 61%. The growth in test [7] is 76.5%; in test [8], 90.3%; in test [9], 72.2%; in test [10], 35.2%; in [11] it was 61.7%; in test [12], 43.7%. Also, the growth was 82.1% in test [13]; 81.9% in test [14]; 60.9% in [19]; 80.6% in test [15]; 2.81% (active) in test [16]; 55.1% in test [18].
Take `COC(=O)Nc1nc2ccc(S(=O)c3ccccc3)cc2[nH]1` (centres undefined): the growth in test [1] was 96.3%; in test [2] it was 29.9%; in test [3] it was 83.7%; in [4] it was 68.4%; in test [5], 107%; in test [6] it was 84.8%. In addition, the growth was 58.4% in test [7]; 73.6% in test [8]; 73.9% in test [9]; 44.5% in test [10]; 45.6% in test [11]; 16.9% in [12]. Moreover, the growth in [13] was 73.2%; in [14], 60.2%; in test [19], 67.4%; in test [15], 42.5%; in [16] it was 52.4%; in [17], 64.8%. For the same compound, in test [18], the growth is 72.8%.
On to `S=c1sc2c(Cl)nc(-c3cccnc3)nc2n1-c1ccccc1`, for which the growth was 27.4% in test [1]; 0.869% (active) in test [2]; 65.8% in test [3]; -11.7% (active) in test [4]; -42.1% (active) in test [5]; 14.6% in [6]. Also, the growth in [7] was 96.1%; in test [8], 6.15% (active); in [9], 50%; in test [10], 33%; in test [11], -32.6% (active); in test [12] it was -53.8% (active). Also, the growth in test [13] was 57.1%; in test [14] it was 7.95% (active); in [19] it was 1.75% (active); in test [15] it was 76.3%; in [16], -10.2% (active); in [17], -52% (active). Besides, in test [18], the growth was -58.2% (active).
As for `O=C(Nc1ccc(Oc2cccc(Cl)c2)c(Cl)c1)c1cnccn1`, the growth was 22.7% in [1]; 13.2% in test [2]; 53.4% in test [3]; 31.7% in test [4]; -4.58% (active) in [5]; 54.3% in test [6]. In addition, the growth in [7] was 41.2%; in [8], -35.2% (active); in [9], 72.4%; in test [10], 19.8%; in [11] it was 23.3%; in [12] it was 2.14% (active). Also, the growth is -20.9% (active) in test [13]; 16.5% in test [14]; 11.1% in test [19]; 25.8% in test [15]; 28.4% in test [16]; 29.9% in test [17]. Also, the growth in [18] was 64.9%.
As to `CCC(=O)Oc1ccc(-c2ccccc2)cc1Br`, the growth in test [1] is 107%; in test [2], 107%; in test [3], 109%; in [4], 103%; in test [5], 106%; in [6] it was 103%. Besides, the growth was 104% in test [7]; 106% in test [8]; 106% in test [9]; 102% in test [10]; 105% in test [11]; 101% in [12]. Besides, the growth was 95.1% in [13]; 103% in [14]; 95.4% in [19]; 98.3% in [15]; 109% in test [16]; 107% in test [17]. For the same compound, the growth in test [18] is 110%.
With `CN1CCc2nc3sc(C(N)=O)c(N)c3c(-c3cccs3)c2C1`, the growth in [1] was 10.2%; in test [2], 74.2%; in test [3], 55%; in test [4] it was 44.5%; in [5], -32% (active); in test [6] it was 16.4%. Also, the growth in test [7] was 21.7%; in test [8], 10.9%; in test [9], 57.9%; in test [10] it was 15.5%; in test [11], 33%; in [12], 42.6%. For the same compound, the growth in [13] was 25.2%; in test [14], 27.4%; in [19] it was 32.5%; in test [15] it was -58.7% (active); in test [16], 19.5%; in test [18], 5.5% (active).
Consider `COc1ccc(C/C(C)=C(\c2ccc(Cl)cc2)c2ccc(OCCN3CCCCC3)cc2)cc1`, for which the growth was 110% in test [1]; 67.3% in [2]; 106% in test [3]; 93.3% in [4]; 85.1% in test [5]; 99.6% in [6]. Moreover, the growth in [7] is 101%; in test [8] it was 93.6%; in [9], 104%; in test [10] it was 93.3%; in [11], 84.3%; in [12], 81.2%. Besides, the growth in [13] is 89.3%; in test [14] it was 92.1%; in test [19], 94.6%; in test [15], 107%; in [16], 83.8%; in test [17], 104%. In addition, the growth in [18] was 101%.
